This is an account of results in PubChem BioAssay (NCATS).

Experiment [1] is described as follows: Validation of Assay for Modulators of Lamin A Splicing (AID 1459; active means well fitted curve in the direction sought with a large enough effect in the signal ratio; the % refers to the signal ratio;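 further: cells exposed to compound for two days before reading; 0% is about no effect; ratio rise marks activators and ratio drop marks inhibitors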). In short, it runs like this: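 Splicing correction read as GFP (500-530 nm) over DsRed2 (575-640 nm) object intensity after 48 h compound exposure of reporter HeLa S3 clones (600 cells/well, 2% FBS medium); ancitabine and cycloheximide titrations, 0.5% DMSO as vehicle.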
The nature of experiment [2]: qHTS Assay for Lipid Storage Modulators (AID 1519; calls by dose curve; on activity change, negative = inhibition: on the % scale 0 is the no-effect control and ±100 the full control effect). Particulars: Drosophila S3 cells, BODIPY lipid droplet/cell ratio, laser cytometry, cells loaded with oleic acid. Summed up:
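Cells seeded at 5,000 per well were treated with compounds over a concentration series and loaded with oleic acid (400 uM, as added). Lipid droplet fluorescence (488 nm excitation, 500-530 nm channel) was read by laser-scanning cytometry and normalized to 20 uM Triacsin C.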

Experiment [3] concerns the target DNA repair nuclease/redox regulator APEX1 (Homo sapiens) (UniProt P27695). The experiment is described as follows: qHTS Validation Assay for Inhibitors of the Human Apurinic/apyrimidinic Endonuclease 1 (APE1) (AID 1705; further: potency means the concentration at half of the fitted maximal effect;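 on activity change, negative = inhibition: TAMRA fluorescence gain over two minutes as APE1 cuts a quenched THF abasic duplex; on the % scale 0 is the no-effect control and ±100 the full control effect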). Summed up: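 Activity read as rising fluorescence (598 nm emission, 525 nm excitation) from incision of a TAMRA/BHQ-2 duplex carrying a THF abasic site (50 nM). Compound and enzyme sat 15 min at RT before substrate start; signal change between first and third 60-s reads.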

Experiment [4] in a line: Counterscreen for APE1 Inhibitors: Fluorescent Dye Displacement Validation Assay (AID 1707). Further: potency means the concentration at half of the fitted maximal effect.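 On activity change, negative = inhibition: plate controls were ThO with dsDNA and no compound for no effect and ThO without dsDNA for full effect.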 Summed up: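 Signal: ThO fluorescence (ex 480 nm/em 540 nm) on binding 50 nM dsDNA; displacement by test compound reduces it. Conditions: 250 nM dye, 50 mM Tris-HCl pH7.5, 2 mM MgCl2, 50mM NaCl, 0.01% Tween-20.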
The nature of experiment [5]: qHTS for differential inhibitors of proliferation of Plasmodium falciparum line 7G8 (AID 1815).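 Further: parasite growth measured after three days of incubation.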 Further: potency means the concentration at half of the fitted maximal effect.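 On activity change, negative = inhibition: plate controls were vehicle wells for no effect and reference inhibitor wells for full effect.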
Experiment [6] addresses Endonuclease 4 (Escherichia coli (strain K12)) (UniProt P0A6C1). Kind of experiment: Counterscreen for APE1 Inhibitors: qHTS Validation Assay for Inhibitors of Endonuclease IV (AID 1708). Further: on the % scale 0 is the no-effect control and ±100 the full control effect. In short, it runs like this:
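Measured as reaction progress, the fluorescence gain between first and third kinetic reads after adding 50 nM TAMRA/BHQ-2 THF duplex to 2 nM enzyme preincubated 15 min with compound; 2 mM MgCl2, pH 7.5.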

For experiment [7], the target named is Alpha-galactosidase A (Homo sapiens) (UniProt P06280). Kind of experiment: Counterscreen for Glucocerebrosidase Inhibitors: qHTS Assay for Human alpha-Galactosidase at pH 4.5 (AID 992). Further: 0% is about no effect. Summed up:
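Citrate buffer pH 4.5, Tween-20 0.005%. Enzyme 2 nM, substrate 80 uM, 20 min RT. Stop pH 10. Fluorescence Ex 365/Em 440. AC50 by Hill fit.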

The target of experiment [8] is alpha-glucosidase (Oryza sativa, rice) (UniProt Q653V4). Kind of experiment: Counterscreen for Glucocerebrosidase Inhibitors: qHTS Assay for Rice alpha-Glucosidase at pH 5.0 (AID 997).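 Further: 0% = full activity with enzyme and -100% = basal without enzyme.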 Summed up: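 Endpoint fluorogenic assay at pH 5.0: compounds (0.7 nM to 77 uM) titrated against 4 nM rice enzyme and 400 uM 4-MU-alpha-glucoside for 20 min at room temperature; NaOH/glycine stop, read ex 365/em 440 nm, Hill-fitted AC50.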

The mark [9] stands for this setting: measured here: cell count channel max response.
The mark [10] stands for this setting: measured here: lipid channel max response.

“And” between values parts separate entries of the source, which are not always exact repeats. Identical values can stand only once. Records with an inconclusive call do not appear. The source made the active and inactive calls. Unless noted, the call rests on the fitted dose curve; in most records, active means well fitted curve in the direction sought with a large enough effect; inconclusive means small, poorly fitted or top-dose-only effect, or another doubt; inactive means no such curve, though single readings can be large; an effect the other way counts as inactive or inconclusive.

Chain of DNA repair nuclease/redox regulator APEX1 (Homo sapiens) (P27695 whole entry, looked up): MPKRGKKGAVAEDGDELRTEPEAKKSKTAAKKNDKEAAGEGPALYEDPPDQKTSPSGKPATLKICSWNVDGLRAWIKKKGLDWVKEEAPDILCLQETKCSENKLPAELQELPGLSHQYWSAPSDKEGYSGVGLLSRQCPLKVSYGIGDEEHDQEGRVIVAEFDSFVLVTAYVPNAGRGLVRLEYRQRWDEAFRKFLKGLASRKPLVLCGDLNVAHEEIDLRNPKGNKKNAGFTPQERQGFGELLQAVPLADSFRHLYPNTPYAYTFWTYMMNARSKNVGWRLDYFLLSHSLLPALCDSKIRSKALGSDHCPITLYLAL
Chain of Alpha-galactosidase A (Homo sapiens) (P06280 whole entry, looked up): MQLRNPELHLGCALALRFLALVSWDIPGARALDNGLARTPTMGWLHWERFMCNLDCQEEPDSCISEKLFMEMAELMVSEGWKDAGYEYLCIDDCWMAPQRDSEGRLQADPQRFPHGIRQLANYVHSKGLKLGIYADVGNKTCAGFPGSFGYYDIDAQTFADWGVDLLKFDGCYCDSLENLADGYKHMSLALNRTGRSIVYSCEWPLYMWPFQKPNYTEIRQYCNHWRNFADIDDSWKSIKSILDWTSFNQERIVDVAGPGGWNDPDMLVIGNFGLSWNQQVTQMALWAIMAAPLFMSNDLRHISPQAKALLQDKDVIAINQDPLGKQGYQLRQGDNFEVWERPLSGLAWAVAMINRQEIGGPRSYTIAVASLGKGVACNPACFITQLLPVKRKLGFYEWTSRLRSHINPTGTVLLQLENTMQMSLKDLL

Regarding `COc1cc2nc(N3CCN(C(=O)C4CCCO4)CC3)nc(N)c2cc1OC` (stereo not given), in experiment [1], the compound was called inactive. Besides, the activity change, negative = inhibition in experiment [2] (at 57.5 µM (top of the series)) is 0.288% (inactive). Also, the max response in experiment [2] (setting [9]) was -1.5%; in experiment [2] (setting [10]), -3.7%. The Potency result in experiment [3] and in experiment [4] was “inactive” in each case.
With `Cc1ncc([N+](=O)[O-])n1CC(C)O` (stereo not given), the activity change, negative = inhibition in experiment [2] (at 57.5 µM (top of the series)) was 2.12% (inactive). The max response in experiment [2] (setting [9]) came out at 10.3%; in experiment [2] (setting [10]), 12.9%.
For `CN1C(C(=O)Nc2ccccn2)=C(O)c2sccc2S1(=O)=O`, in experiment [2] (at 25.7 µM (top of the series)), the activity change, negative = inhibition was -0.44% (inactive). Besides, the figures for the max response in experiment [2] (setting [9]) and in experiment [2] (setting [10]) were -5.92% and -4.62%, respectively.
As to `N=C(N=C(N)N)N1CCOCC1`, the activity change, negative = inhibition in experiment [2] (at 25.7 µM (top of the series)) is -1.12% (inactive). Besides, the max response came to 14.2% in experiment [2] (setting [9]) and 12.8% in experiment [2] (setting [10]).
As to `Cc1ccc(S(=O)(=O)NC(=O)NN2CC3CCCC3C2)cc1` (stereo not given), the activity change, negative = inhibition in experiment [2] (at 57.5 µM (top of the series)) was 1.76% (inactive) and 2.62% (inactive). The max response is 7.98% and 20.6% in experiment [2] (setting [9]); 13.4% and 23.5% in experiment [2] (setting [10]).
For the compound `OC(CN1CCN(c2cccc(Cl)c2)CC1)C(c1ccccc1)c1ccccc1` (stereo not given), the outcome in experiment [1] was inactive. In addition, the Potency result in experiment [3] and in experiment [4] was “inactive” in each case. The Potency in experiment [5] was 14.1 µM (active).
On to `CCCCc1ccc2nc(NC(=O)OC)[nH]c2c1`, for which, in experiment [2] (at 25.7 µM (top of the series)), the activity change, negative = inhibition was 1.84% (inactive). Also, the max response is -4.18% in experiment [2] (setting [9]) and -2.48% in experiment [2] (setting [10]).
Take `C[C@@H](N)C1CCC(C(=O)Nc2ccncc2)CC1` (stereo not given in full): the call in experiment [1] and in experiment [6] was inactive. The activity change, negative = inhibition in experiment [2] (at 57.5 µM (top of the series)) is 2.12% (inactive). In addition, the results for the max response in experiment [2] (setting [9]) and in experiment [2] (setting [10]) were -4.26% and -0.634%, respectively. In addition, the Potency entry in experiment [3], in experiment [4] and in experiment [5] was “inactive” in each case.
Regarding `O=c1c(O)c(-c2cc(O)c(O)c(O)c2)oc2cc(O)cc(O)c12`, the compound was called inactive in experiment [7], in experiment [8], in experiment [1] and in experiment [6]. Moreover, the activity change, negative = inhibition in experiment [2] (at 25.7 µM (top of the series)) was 2.34% (inactive); in experiment [2] (at 57.5 µM (top of the series)) it was 14.6% (inactive) and -3.22% (inactive). In addition, the max response in experiment [2] (setting [9]) was -7.21% and 17.3% and -40.9%; in experiment [2] (setting [10]) it was -2.79% and 29.1% and -42.9%. Moreover, the Potency was 0.355 µM (active) in experiment [3] and 3.55 µM (active) in experiment [4].
Regarding `O=C1c2ccccc2-c2n[nH]c3cccc1c23`, the compound was called inactive in experiment [7], in experiment [8] and in experiment [1]. In experiment [2] (at 57.5 µM (top of the series)), the activity change, negative = inhibition was 2.36% (inactive). The max response in experiment [2] (setting [9]) was -6.85%; in experiment [2] (setting [10]), -4.08%. Further, the Potency result in experiment [4] was “inactive”. Further, the Potency in experiment [5] was 10 µM (active).
For `CCN(CCO)CCCC(C)Nc1ccnc2cc(Cl)ccc12` (stereo not given), in experiment [2] (at 57.5 µM (top of the series)), the activity change, negative = inhibition was 5.88% (inactive). Further, the results for the max response in experiment [2] (setting [9]) and in experiment [2] (setting [10]) were 13.5% and 23.6%, respectively.
With `CN(C)CCCC1(c2ccc(F)cc2)OCc2cc(C#N)ccc21` (stereo not given), the compound was called inactive in experiment [1] and in experiment [6]. Also, the activity change, negative = inhibition in experiment [2] (at 57.5 µM (top of the series)) is 0.497% (inactive). The max response in experiment [2] (setting [9]) is -10.6%; in experiment [2] (setting [10]) it was -12.9%. In addition, the Potency entry in experiment [3] and in experiment [4] was “inactive” throughout.
As for `Nc1nc(OCc2ccccc2)c2[nH]cnc2n1`, the outcome in experiment [7], in experiment [8], in experiment [1] and in experiment [6] was inactive. Further, the Potency result in experiment [3], in experiment [4] and in experiment [5] was “inactive” throughout.
Turning to `O=C(O)c1cn(-c2ccc(F)cc2)c2cc(N3CCNCC3)c(F)cc2c1=O`, in experiment [2] (at 57.5 µM (top of the series)), the activity change, negative = inhibition was 4.61% (inactive). Also, the max response stood at 14.8% in experiment [2] (setting [9]) and 20.1% in experiment [2] (setting [10]).
As to `Cc1cccc(C#Cc2ccccc2)n1`, the result in experiment [7], in experiment [8], in experiment [1] and in experiment [6] was inactive. Moreover, the activity change, negative = inhibition in experiment [2] (at 57.5 µM (top of the series)) was 0.257% (inactive). The max response in experiment [2] (setting [9]) is -2.56%; in experiment [2] (setting [10]), -2.47%. Also, the Potency entry in experiment [3] and in experiment [4] was “inactive” throughout.
